Results taken from PubChem BioAssay (NCATS).
Records with an inconclusive call do not appear. Calls of active or inactive are those of the source. Calls come from the whole dose curve.

Assays:
[1] = Primary qHTS for inhibitors of SARS-S pseudo-typed particle cell entry (AID 1479145); note: nearly all actives have a fitted effect of over 45% in size; note: potency is the fitted concentration of half-maximal effect; for activity change, negative = inhibition: series mostly up to about 57 µM
[2] = Primary qHTS for Huh7 cytotoxicity: counterscreen for inhibitors of MERS-S pseudotyped particle cell entry (AID 1479147)
[3] = Primary qHTS for inhibitors of MERS-S pseudo-typed particle cell entry (AID 1479149); note: nearly all actives have a fitted effect of over 60% in size; note: potency is the fitted concentration of half-maximal effect; for activity change, negative = inhibition: series mostly up to about 57 µM
[4] = Primary qHTS for Vero E6 cytotoxicity: counterscreen for inhibitors of SARS-S pseudo-typed particle cell entry (AID 1479150); note: potency is the fitted concentration of half-maximal effect
% is set by controls: 0 for no effect and ±100 for the full control effect.

O=C(O)CCC(=O)Nc1ccc(S(=O)(=O)Nc2nccs2)cc1
inactive: Potency [1] | Potency [2] | Potency [3] | Potency [4]

CC(O)Cn1cnc2c1c(=O)n(C)c(=O)n2C (centres undefined)
inactive: Potency [1] | Potency [2] | Potency [3] | Potency [4]

Cc1[nH]c(C)c(Cl)c(=O)c1Cl
inactive: Potency [1] | Potency [2] | Potency [3] | Potency [4]

CC(C)(C)C(=O)C(Oc1ccc(Cl)cc1)n1ccnc1 (centres undefined)
inactive: Potency [1] | Potency [2] | Potency [3] | Potency [4]

c1ccc2[nH]c(-c3cscn3)nc2c1
inactive: Potency [1] | Potency [2] | Potency [3] | Potency [4]

CCCc1nc(C)c2c(=O)[nH]c(-c3cc(S(=O)(=O)N4CCN(CC)CC4)ccc3OCC)nn12
inactive: Potency [1] | Potency [2] | Potency [3] | Potency [4]

COc1ccccc1N1CCN(CCCNc2cc(=O)n(C)c(=O)n2C)CC1
inactive: Potency [1] | Potency [2] | Potency [3] | Potency [4]

COc1ccc(CN(CCN(C)C)c2ccccn2)cc1
inactive: Potency [1] | Potency [2] | Potency [3] | Potency [4]

CC(C)=CCOc1ccc(/C=C/C(=O)c2ccc(OCC=C(C)C)cc2OCC(=O)O)cc1
inactive: Potency [1] | Potency [2] | Potency [3] | Potency [4]

CC(=O)/C=C/C=C1/C2CCC(C2)C1(C)C (centres undefined)
inactive: Potency [1] | Potency [2] | Potency [3] | Potency [4]

CCOC(=O)[C@H](CCc1ccccc1)N[C@H]1CCc2ccccc2N(CC(=O)O)C1=O
inactive: Potency [1] | Potency [2] | Potency [3] | Potency [4]

O=c1ccc2ccccc2o1
inactive: Potency [1] | Potency [2] | Potency [3] | Potency [4]

C[C@H]1C[C@H]2[C@@H]3CCC4=CC(=O)C=C[C@]4(C)[C@@]3(Cl)[C@@H](O)C[C@]2(C)[C@@]1(O)C(=O)CO
inactive: Potency [1] | Potency [2] | Potency [3] | Potency [4]

N[C@H](C(=O)O)[C@@H](O)c1ccc(O)c(O)c1
inactive: Potency [1] | Potency [2] | Potency [3] | Potency [4]

NC(N)=NCCC[C@H](N)C(=O)O
inactive: activity change, negative = inhibition [1] -24.6% [at 5.34 µM] | outcome [2] inactive [at 5.34 µM] | outcome [3] inactive [at 5.34 µM] | activity change, negative = cytotoxicity [4] 0.575% [at 5.34 µM]

C=Cc1c(C)c2cc3[nH]c(cc4nc(cc5nc(cc1[nH]2)C(C)=C5CCC(=O)O)C(CCC(=O)O)=C4C)c(C)c3C=C
inactive: Potency [1] | Potency [2] | Potency [3] | Potency [4]

CCCCC(=O)O[C@]1(C(=O)CO)CC[C@H]2[C@@H]3CCC4=CC(=O)CC[C@]4(C)[C@H]3[C@@H](O)C[C@@]21C
inactive: Potency [1] | Potency [2] | Potency [3] | Potency [4]

CCc1cccc2c3c([nH]c12)C(CC)(CC(=O)O)OCC3 (centres undefined)
inactive: Potency [1] | Potency [2] | Potency [3] | Potency [4]

CC(=O)O[C@H]1C[C@@H]2CC[C@@H]3[C@H](CC[C@@]4(C)[C@H]3C[C@H]([N+]3(C)CCCCC3)[C@@H]4OC(C)=O)[C@@]2(C)C[C@@H]1N1CCCCC1
inactive: Potency [1] | Potency [2] | Potency [3] | Potency [4]

Oc1c(Cl)cc(Cl)c(Cl)c1Cc1c(O)c(Cl)cc(Cl)c1Cl
inactive: Potency [2]
active: Potency [1] 2.82 µM | Potency [3] 3.55 µM | Potency [4] 5.62 µM

CCOC(=O)[C@H](CCc1ccccc1)N[C@H]1CS[C@H](c2cccs2)CN(CC(=O)O)C1=O
inactive: Potency [1] | Potency [2] | Potency [3] | Potency [4]

CC(=O)OCC(=O)[C@@]1(O)CC[C@H]2[C@@H]3CCC4=CC(=O)C=C[C@]4(C)[C@H]3[C@@H](O)C[C@@]21C
inactive: Potency [1] | Potency [2] | Potency [3] | Potency [4]

CCOC(=O)C(C)(C)Oc1ccc(Cl)cc1
inactive: Potency [1] | Potency [2] | Potency [3] | Potency [4]

C[N+]12CCC(CC1)C(OC(=O)C(O)(c1ccccc1)c1ccccc1)C2 (centres undefined)
inactive: Potency [1] | Potency [2] | Potency [3] | Potency [4]

N[C@H](Cc1c[nH]c2ccccc12)C(=O)O
inactive: Potency [1] | Potency [2] | Potency [3] | Potency [4]

CC(C)C(=O)OCc1cccc(OC(=O)[C@@H]2N3C(=O)[C@@H](NC(=O)Cc4ccccc4)[C@H]3SC2(C)C)c1
inactive: Potency [1] | Potency [2] | Potency [3] | Potency [4]

COCCc1ccc(OCC(O)CNC(C)C)cc1 (centres undefined)
inactive: Potency [1] | Potency [2] | Potency [3] | Potency [4]

O=C(Nc1ccc([N+](=O)[O-])cc1)Nc1ccc([N+](=O)[O-])cc1
inactive: Potency [1] | Potency [2] | Potency [3] | Potency [4]

CCOC(=O)c1c(N)sc2c1CCN(Cc1ccccc1)C2
inactive: Potency [1] | Potency [2] | Potency [3] | Potency [4]

CCOc1ccc2nc(S(N)(=O)=O)sc2c1
inactive: Potency [1] | Potency [2] | Potency [3] | Potency [4]

CCOC(=O)n1ccn(C)c1=S
inactive: Potency [1] | Potency [2] | Potency [3] | Potency [4]

COc1nc(C)nc(Cl)c1NC1=NCCN1
inactive: Potency [1] | Potency [2] | Potency [3] | Potency [4]

C[C@@H]1C[C@H]2[C@@H]3CCC4=CC(=O)C=C[C@]4(C)[C@@]3(Cl)[C@@H](O)C[C@]2(C)[C@@]1(OC(=O)c1ccco1)C(=O)CCl
inactive: Potency [1] | Potency [2] | Potency [3] | Potency [4]

CCCN(CCC)C(=O)C(CCC(=O)O)NC(=O)c1ccccc1 (centres undefined)
inactive: Potency [1] | Potency [2] | Potency [3] | Potency [4]

Cc1ccc(/C=N/n2c(-c3ccccc3)csc2=S)cc1
inactive: Potency [1] | Potency [2] | Potency [3] | Potency [4]

C[C@]12CCC(=O)C=C1CC[C@@H]1[C@@H]2[C@@H](O)C[C@@]2(C)[C@H]1CC[C@]2(O)C(=O)CO
inactive: Potency [1] | Potency [2] | Potency [3] | Potency [4]

Nc1ccc(N=Nc2ccccc2)c(N)n1
inactive: Potency [1] | Potency [2] | Potency [3] | Potency [4]

CCCc1cc(C(N)=S)ccn1
inactive: Potency [1] | Potency [2] | Potency [3] | Potency [4]

Cc1c(C(=O)NN2CCCCC2)nn(-c2ccc(Cl)cc2Cl)c1-c1ccc(Cl)cc1
inactive: Potency [1] | Potency [2] | Potency [3] | Potency [4]

CCC(=O)O[C@]1(C(=O)CCl)[C@@H](C)C[C@H]2[C@@H]3CCC4=CC(=O)C=C[C@]4(C)[C@@]3(F)[C@@H](O)C[C@@]21C
inactive: Potency [1] | Potency [2] | Potency [3] | Potency [4]

C#C[C@]1(O)CC[C@H]2[C@@H]3[C@H](C)CC4=C(CCC(=O)C4)[C@H]3CC[C@@]21C
inactive: Potency [1] | Potency [2] | Potency [3] | Potency [4]

NS(=O)(=O)c1cc2c(cc1Cl)NC(CSCc1ccccc1)=NS2(=O)=O
inactive: Potency [1] | Potency [2] | Potency [3] | Potency [4]

Cc1ccc2c(Cl)cc(Cl)c(O)c2n1
inactive: Potency [1] | Potency [2] | Potency [3] | Potency [4]

C/C(=N/NC(=O)c1ccncc1)C(=O)O
inactive: Potency [1] | Potency [2] | Potency [3] | Potency [4]

CCN(CC)C(=O)C1CN2CCc3cc(OC)c(OC)cc3C2CC1OC(C)=O (centres undefined)
inactive: Potency [1] | Potency [2] | Potency [3] | Potency [4]

C[C@]12C=CC(=O)C=C1CC[C@H]1[C@@H]3C[C@@H](O)[C@](O)(C(=O)CO)[C@@]3(C)C[C@H](O)[C@@]12F
inactive: Potency [1] | Potency [2] | Potency [3] | Potency [4]

O=C(CCCCC(=O)Nc1c(I)cc(I)c(C(=O)O)c1I)Nc1c(I)cc(I)c(C(=O)O)c1I
inactive: Potency [1] | Potency [2] | Potency [3] | Potency [4]

CCN(CC)C(=O)Nc1ccc(OCC(O)CNC(C)(C)C)c(C(C)=O)c1 (centres undefined)
inactive: Potency [2] | Potency [3] | Potency [4]

CN1CCC(=C2c3ccccc3CC(=O)c3sccc32)CC1
inactive: Potency [2] | Potency [3] | Potency [4]
